Experiment in all cases: log2 fold change, soluble protein after heating vs DMSO (PISA); higher = thermal stabilisation; K562 lysate, 10 uM; active = over 0.2 and 3.5 SD of the protein, either way, in both replicates (recomputed)
Compound in test [1]: C1=CC=C(C=C1)[C@H](COC2=CC3=C(C=C2)NC(=O)N3)NC(=O)C4=CC=CN(C4=O)CC5=CC(=C(C=C5)F)F
The essentials:
(§1)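 Soluble protein was defined as the supernatant remaining after 21,000xg for 90 min, following pooling of heated aliquots and adjustment to 0.5% NP-40 at 4°C. Before that, crude K562 extract at 1 mg/mL protein in PBS pH 7.4 with 1 mM MgCl2 was treated with 10 μM compound for 30 min and heated for 3 min across 48°C-58°C. Quantification used TMTpro 16plex LC-MS/MS with channel sums equalised, and values are log-two fold changes in thermal stability relative to solvent controls from duplicates.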

Compound in test [2]: CC1=C(SC2=C1C(=N[C@H](C3=NN=C(N32)C)CC(=O)N)C4=CC=C(C=C4)Cl)C
The essentials: as §1

Compound in test [3]: c1ccc([C@@H]2C[C@H]2NC2CCNCC2)cc1
The essentials: as §1

Compound in test [4]: CC1=C2C(=CC=C1)N=C(N(C2=O)C3=CC=CC=C3C)CN4C=NC5=C(N=CN=C54)N
The essentials:
as §1

Compound in test [5]: Cc1sc2c(c1C)C(c1ccc(Cl)cc1)=N[C@@H](CC(=O)OC(C)(C)C)c1nnc(C)n1-2
An outline of the steps:
as §1

The full data set covers some 8,800 targets. This sample favours those with a hit. About 0.5% of all pairs of compound and target were hits. A number with no mark means an inactive call.

UniProt O60637, sequence (O60637 whole entry, looked up): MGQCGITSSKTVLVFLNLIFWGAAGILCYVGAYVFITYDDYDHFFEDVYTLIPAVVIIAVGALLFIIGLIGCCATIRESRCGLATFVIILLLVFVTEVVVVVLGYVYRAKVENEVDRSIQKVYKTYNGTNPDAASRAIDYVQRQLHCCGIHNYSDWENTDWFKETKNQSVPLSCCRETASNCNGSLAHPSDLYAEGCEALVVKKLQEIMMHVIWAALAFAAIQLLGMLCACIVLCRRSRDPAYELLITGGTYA
UniProt P06753, sequence (P06753 whole entry, looked up): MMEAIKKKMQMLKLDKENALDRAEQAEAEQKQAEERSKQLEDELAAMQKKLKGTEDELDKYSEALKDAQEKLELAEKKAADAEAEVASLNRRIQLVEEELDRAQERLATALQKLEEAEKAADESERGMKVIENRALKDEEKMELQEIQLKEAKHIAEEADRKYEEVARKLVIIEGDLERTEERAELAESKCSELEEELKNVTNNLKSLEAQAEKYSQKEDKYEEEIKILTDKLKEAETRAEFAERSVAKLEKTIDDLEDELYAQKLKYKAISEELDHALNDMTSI
UniProt Q9NPG3, sequence (Q9NPG3 whole entry, looked up): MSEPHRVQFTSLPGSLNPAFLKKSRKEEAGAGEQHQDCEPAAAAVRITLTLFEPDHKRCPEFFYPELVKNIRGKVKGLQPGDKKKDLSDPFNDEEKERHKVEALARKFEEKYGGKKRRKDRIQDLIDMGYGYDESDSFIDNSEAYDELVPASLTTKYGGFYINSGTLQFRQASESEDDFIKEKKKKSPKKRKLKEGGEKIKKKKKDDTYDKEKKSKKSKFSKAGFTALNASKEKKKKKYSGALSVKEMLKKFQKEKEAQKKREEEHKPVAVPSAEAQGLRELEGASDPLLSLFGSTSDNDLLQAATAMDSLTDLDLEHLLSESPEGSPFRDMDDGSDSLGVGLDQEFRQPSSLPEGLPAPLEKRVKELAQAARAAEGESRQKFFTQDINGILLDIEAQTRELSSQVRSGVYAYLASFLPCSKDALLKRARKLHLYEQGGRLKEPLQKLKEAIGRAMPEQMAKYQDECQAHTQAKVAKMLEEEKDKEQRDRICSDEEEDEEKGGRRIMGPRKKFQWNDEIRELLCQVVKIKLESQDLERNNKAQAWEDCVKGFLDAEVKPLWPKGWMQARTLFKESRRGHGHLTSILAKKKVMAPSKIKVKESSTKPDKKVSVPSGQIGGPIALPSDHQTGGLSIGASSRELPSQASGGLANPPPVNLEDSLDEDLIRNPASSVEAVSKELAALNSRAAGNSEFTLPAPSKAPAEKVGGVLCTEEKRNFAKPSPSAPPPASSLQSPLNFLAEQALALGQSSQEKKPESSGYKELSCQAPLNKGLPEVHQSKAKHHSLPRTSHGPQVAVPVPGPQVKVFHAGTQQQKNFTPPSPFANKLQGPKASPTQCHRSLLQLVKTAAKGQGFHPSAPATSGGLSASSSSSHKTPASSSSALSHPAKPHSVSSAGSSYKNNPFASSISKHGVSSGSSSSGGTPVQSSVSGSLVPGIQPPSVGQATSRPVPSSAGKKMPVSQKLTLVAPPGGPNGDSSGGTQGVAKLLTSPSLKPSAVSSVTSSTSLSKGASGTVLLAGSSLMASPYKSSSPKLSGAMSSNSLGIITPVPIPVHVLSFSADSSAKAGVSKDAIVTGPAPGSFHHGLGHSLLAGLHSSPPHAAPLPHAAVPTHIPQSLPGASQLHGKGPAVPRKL
UniProt Q04726, sequence (Q04726 whole entry, looked up): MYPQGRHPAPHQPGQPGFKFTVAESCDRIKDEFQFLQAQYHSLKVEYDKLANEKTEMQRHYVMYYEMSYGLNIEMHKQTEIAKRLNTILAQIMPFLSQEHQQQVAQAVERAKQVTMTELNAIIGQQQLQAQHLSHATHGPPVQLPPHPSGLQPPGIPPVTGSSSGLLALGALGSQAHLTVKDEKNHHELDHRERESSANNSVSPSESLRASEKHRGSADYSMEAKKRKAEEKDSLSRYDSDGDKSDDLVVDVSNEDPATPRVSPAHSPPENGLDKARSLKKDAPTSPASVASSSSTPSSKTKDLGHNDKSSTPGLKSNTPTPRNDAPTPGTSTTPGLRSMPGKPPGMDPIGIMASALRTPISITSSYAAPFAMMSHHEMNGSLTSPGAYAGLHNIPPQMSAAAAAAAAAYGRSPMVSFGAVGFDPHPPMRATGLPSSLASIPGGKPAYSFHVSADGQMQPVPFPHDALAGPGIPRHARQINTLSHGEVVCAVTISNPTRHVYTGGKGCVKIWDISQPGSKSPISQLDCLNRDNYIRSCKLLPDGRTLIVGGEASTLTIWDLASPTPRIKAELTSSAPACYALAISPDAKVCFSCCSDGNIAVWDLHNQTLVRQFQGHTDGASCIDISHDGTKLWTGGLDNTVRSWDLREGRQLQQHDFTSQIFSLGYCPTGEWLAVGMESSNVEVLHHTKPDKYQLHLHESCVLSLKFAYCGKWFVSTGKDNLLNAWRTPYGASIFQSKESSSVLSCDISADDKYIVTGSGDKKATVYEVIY
UniProt Q9Y5Z9, sequence (Q9Y5Z9 whole entry, looked up): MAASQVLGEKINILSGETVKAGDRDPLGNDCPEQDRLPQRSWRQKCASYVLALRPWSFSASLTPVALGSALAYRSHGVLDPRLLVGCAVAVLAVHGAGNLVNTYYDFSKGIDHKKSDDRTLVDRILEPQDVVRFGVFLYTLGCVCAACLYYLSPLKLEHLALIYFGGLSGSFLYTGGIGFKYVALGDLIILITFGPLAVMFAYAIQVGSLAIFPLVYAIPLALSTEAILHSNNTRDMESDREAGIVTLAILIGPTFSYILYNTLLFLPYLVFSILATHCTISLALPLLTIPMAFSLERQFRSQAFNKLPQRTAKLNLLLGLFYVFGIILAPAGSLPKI
UniProt Q9UGU0, sequence (Q9UGU0 whole entry, looked up): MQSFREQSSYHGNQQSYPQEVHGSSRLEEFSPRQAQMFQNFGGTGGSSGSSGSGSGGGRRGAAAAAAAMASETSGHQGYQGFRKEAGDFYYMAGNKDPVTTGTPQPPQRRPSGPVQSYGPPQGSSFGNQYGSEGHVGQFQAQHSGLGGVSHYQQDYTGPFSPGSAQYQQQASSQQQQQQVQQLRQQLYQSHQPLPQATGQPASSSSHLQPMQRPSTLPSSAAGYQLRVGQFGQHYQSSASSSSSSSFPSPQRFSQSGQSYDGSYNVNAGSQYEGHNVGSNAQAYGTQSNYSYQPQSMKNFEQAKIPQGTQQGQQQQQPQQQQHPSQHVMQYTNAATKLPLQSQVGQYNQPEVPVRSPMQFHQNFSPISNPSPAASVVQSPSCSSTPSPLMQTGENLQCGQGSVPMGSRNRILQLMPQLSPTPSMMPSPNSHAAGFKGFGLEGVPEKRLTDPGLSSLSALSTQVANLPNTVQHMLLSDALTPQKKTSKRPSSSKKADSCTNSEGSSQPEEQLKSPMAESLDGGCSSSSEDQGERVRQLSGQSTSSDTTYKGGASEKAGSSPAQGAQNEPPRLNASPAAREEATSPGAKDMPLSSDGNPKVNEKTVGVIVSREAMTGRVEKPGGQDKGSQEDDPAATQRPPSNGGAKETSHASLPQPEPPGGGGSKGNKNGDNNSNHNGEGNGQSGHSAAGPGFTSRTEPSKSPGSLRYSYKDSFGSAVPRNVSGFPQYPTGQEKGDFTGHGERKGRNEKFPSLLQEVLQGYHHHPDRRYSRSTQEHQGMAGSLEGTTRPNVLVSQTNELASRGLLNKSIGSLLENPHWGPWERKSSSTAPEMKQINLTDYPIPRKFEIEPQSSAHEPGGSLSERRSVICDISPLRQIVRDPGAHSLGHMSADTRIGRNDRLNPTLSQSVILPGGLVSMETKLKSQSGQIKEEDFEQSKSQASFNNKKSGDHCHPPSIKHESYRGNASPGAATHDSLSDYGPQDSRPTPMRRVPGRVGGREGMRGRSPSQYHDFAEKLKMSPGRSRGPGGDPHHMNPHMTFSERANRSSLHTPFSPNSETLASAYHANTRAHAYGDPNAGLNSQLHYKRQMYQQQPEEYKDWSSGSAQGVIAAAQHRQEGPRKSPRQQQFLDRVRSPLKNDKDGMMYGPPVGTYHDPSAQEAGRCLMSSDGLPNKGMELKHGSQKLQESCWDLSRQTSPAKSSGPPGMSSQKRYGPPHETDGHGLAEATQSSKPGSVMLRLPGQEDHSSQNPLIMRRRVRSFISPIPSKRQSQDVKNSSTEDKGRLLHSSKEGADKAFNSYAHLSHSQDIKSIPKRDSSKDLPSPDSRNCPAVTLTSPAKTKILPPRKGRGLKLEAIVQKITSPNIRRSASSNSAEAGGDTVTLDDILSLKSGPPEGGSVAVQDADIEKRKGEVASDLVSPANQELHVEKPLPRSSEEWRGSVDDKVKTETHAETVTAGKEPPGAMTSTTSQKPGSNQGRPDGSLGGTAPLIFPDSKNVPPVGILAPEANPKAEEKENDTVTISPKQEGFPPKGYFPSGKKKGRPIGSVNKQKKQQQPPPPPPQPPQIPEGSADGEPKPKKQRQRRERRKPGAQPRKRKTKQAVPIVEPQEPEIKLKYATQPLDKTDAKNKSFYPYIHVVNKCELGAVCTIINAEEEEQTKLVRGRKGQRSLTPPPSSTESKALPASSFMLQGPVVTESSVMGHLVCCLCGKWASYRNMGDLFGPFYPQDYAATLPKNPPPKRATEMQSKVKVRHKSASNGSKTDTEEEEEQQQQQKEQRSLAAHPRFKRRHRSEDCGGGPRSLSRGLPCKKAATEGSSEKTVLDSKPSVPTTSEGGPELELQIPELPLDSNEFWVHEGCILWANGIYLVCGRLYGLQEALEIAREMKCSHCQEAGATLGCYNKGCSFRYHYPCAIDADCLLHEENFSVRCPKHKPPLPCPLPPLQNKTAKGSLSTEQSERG
UniProt O43399, sequence (O43399 whole entry, looked up): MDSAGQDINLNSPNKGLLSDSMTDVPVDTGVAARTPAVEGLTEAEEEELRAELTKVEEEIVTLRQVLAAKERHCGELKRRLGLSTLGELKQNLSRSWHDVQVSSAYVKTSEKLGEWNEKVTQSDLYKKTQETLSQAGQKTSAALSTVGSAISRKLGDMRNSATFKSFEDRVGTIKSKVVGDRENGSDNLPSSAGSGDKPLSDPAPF
UniProt Q9NRX6, sequence (Q9NRX6 whole entry, looked up): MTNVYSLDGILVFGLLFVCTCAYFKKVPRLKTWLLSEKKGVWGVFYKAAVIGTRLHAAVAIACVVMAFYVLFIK

TPD52L2 isoform 3 (UniProt O43399): the log2 fold change in test [1] is -0.058; in test [2], 0.135; in test [3], 0.098.

With TM2D3 (UniProt Q9BRN9), the log2 fold change was 0.023 in test [1], -0.003 in test [2] and -0.513 in test [3].

UBR4 isoform 4 (UniProt Q5T4S7): the log2 fold change in test [4] is -0.023; in test [5] it was -0.284.

TJP1 (UniProt H0Y3R8): in test [3], the log2 fold change was 0.031.

Consider UCP2 (UniProt P55851), for which the log2 fold change in test [4] is -0.003.

With TUBB4A (UniProt M0QYM7), the log2 fold change in test [1] is -0.207; in test [2], -0.162; in test [4], 0.016; in test [3], -0.074.

In the case of TUBB6 (UniProt K7ES63), the log2 fold change in test [1] is -0.115; in test [2], 0.02; in test [4], -0.028; in test [3] it was -0.085.

Take TRPM4 (UniProt Q8TD43): the log2 fold change in test [1] was -0.074; in test [2], 0.114; in test [5], -0.042; in test [3], -0.354.

TNIK isoform 5 (UniProt Q9UKE5): the log2 fold change in test [1] is 0.008; in test [2], -0.009; in test [5] it was -0.089; in test [3], -0.041.

For TLE3 (UniProt H0YL70), in test [5], the log2 fold change was -0.343.

In the case of TMEM167B (UniProt Q9NRX6), the log2 fold change was 0.021 in test [1], -0.032 in test [2], 0.036 in test [4] and -0.187 in test [3].

TASP1 (UniProt Q9H6P5): the log2 fold change in test [1] is 0.027; in test [2], 0.205; in test [5], 0.059.

In the case of TRIM3 (UniProt O75382), the log2 fold change in test [4] was 0.197.

TFPI isoform 2 (UniProt P10646): in test [4], the log2 fold change was 0.048.

Take TSPAN3 (UniProt O60637): the log2 fold change was 0.174 in test [4], 0.006 in test [5] and 0.16 in test [3].

Turning to TMSB4X (UniProt P62328), the log2 fold change in test [1] is -0.935 (active); in test [2], 0.434; in test [3], 0.176.

On to TMC1 (UniProt Q8TDI8), for which, in test [4], the log2 fold change is 0.038.

For TUBB4A (UniProt P04350), the log2 fold change in test [1] is 0.015; in test [2], -0.03; in test [5], 0.044; in test [3], 0.044.

For the target TFAP4 (UniProt Q01664), the log2 fold change in test [1] is 0.018; in test [2] it was -0.069; in test [4], 0.012; in test [3] it was 0.081.

As for TPM3 isoform 3 (UniProt P06753), the log2 fold change is -0.048 in test [4], -0.041 in test [5] and -0.266 in test [3].

On to TGFBR1 isoform 2 (UniProt P36897), for which the log2 fold change in test [5] was -0.004.

As for UBIAD1 (UniProt Q9Y5Z9), the log2 fold change was -0.025 in test [4], -0.048 in test [5] and 0.025 in test [3].

Take TEC (UniProt P42680): the log2 fold change in test [4] is 0.114.

For TLK2 isoform 3 (UniProt Q86UE8), the log2 fold change in test [3] is 0.097.

Consider TUBA4A (UniProt C9JQ00), for which the log2 fold change in test [1] is -0.111; in test [2] it was -0.225; in test [3], 0.056.

For U2AF1L5 (UniProt P0DN76), the results for the log2 fold change in test [5] and in test [3] were 0.002 and -0.499, respectively.

As to TLE3 isoform 5 (UniProt Q04726), the log2 fold change in test [1] was -0.061; in test [2], -0.454 (active); in test [5], -0.069; in test [3], 0.199.

On to UBAP2L (UniProt F8W726), for which, in test [4], the log2 fold change is -0.018.

For the target TENM4 (UniProt Q6N022), the log2 fold change in test [1] was -0.057; in test [2], 0.174; in test [3], 0.137.

As to TNFAIP3 (UniProt P21580), the log2 fold change in test [1] was 0.052; in test [2] it was 0.05; in test [5], 0.033; in test [3], 0.06.

As to TMEM154 (UniProt Q6P9G4), the log2 fold change in test [5] was -0.073.

With TFPT (UniProt P0C1Z6), the log2 fold change was -0.176 in test [1], -0.078 in test [2] and -0.052 in test [5].

Take TCF20 (UniProt Q9UGU0): the log2 fold change in test [1] was 0.022; in test [2], -0.063; in test [5], -0.263; in test [3], -0.059.

Take TMEM132A isoform 2 (UniProt Q24JP5): the log2 fold change in test [3] is -0.066.

Take TCF3 (UniProt X6REB3): the log2 fold change in test [4] is -0.031; in test [3] it was -0.25.

TEDC1 (UniProt Q86SX3): the log2 fold change in test [5] is 0.058.

As to UBN1 (UniProt Q9NPG3), the log2 fold change in test [4] was 0.03; in test [5] it was -0.164; in test [3] it was 0.085.

As for TNKS (UniProt O95271), the log2 fold change is 0.023 in test [4], 0.039 in test [5] and -0.035 in test [3].

These data come from the supplement of paper PMC10849652.
